Source: PubChem BioAssay (NCATS)
Records with an inconclusive call do not appear. Where a call stands in place of a potency, no number is given. The source made the active and inactive calls. The call rests on the fitted dose curve; in most records, active means well fitted curve in the direction sought with a large enough effect; inconclusive means small, poorly fitted or top-dose-only effect, or another doubt; inactive means no such curve, though single readings can be large; an effect the other way counts as inactive or inconclusive. Bridge positions count the residues as written; N and C are the ends. Square brackets hold non-standard residues; d marks the D form. Side chains are listed from the residue outwards. Peptide text beside a SMILES is read from it. * marks the point of attachment. Phg(4-OMe) = COc1ccc([C@H](N)C(=O)O)cc1; d(aIle) = CC[C@H](C)[C@@H](N)C(=O)O; d(aThr) = C[C@@H](O)[C@@H](N)C(=O)O; NMeF = CN[C@@H](Cc1ccccc1)C(=O)O; Isobutyryl = CC(C)C(=O)*

Assay: HPAF-II 24hr Apoptosis Induction qHTS against the NCATS CANVASS Library (AID 1347356)
Conditions: HPAF-II caspase-3/7 Caspase-Glo luminescence; series mostly up to 46.1 µM
How it was run: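 Luminescent caspase-3/7 signal (DEVD substrate, Caspase-Glo) served as read-out, taken 15 min after reagent addition to HPAF-II cells exposed 24 h to compounds.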
For `Cc1occ2c1C(=O)c1c(cc(O)c(O)c1O)C2=O`, the outcome was “inactive”.
In the case of `O=C1CC2OCC=C3CN4C5CC3C2[C@@H]2N1c1ccccc1[C@]52C[C@@H]4C1=C[C@H]2C3CC4N(CC[C@@]45c4ccccc4N(C1=O)[C@@H]25)C/C3=C/CO` (stereo partly specified), the outcome is reported as “inactive”.
With `C/C=C(/C)c1c(Cl)c(O)c(C)c2c1Oc1c(Cl)c(O)c(Cl)c(C)c1C(=O)O2` the outcome was “inactive”.
For `C=C[C@@]1(C)CC[C@@H]([C@H](C)C(=O)/C=C/C(C)(C)O)O1`, the outcome was “inactive”.
In the case of `C=C1CC[C@@H](O[C@H]2C[C@@](O)([C@H](C)NC(=O)c3[nH]c(C)c(Cl)c3Cl)[C@H](O)[C@@H](C)O2)[C@@H]2C=C[C@H](C)C(/C(O)=C3/C(=O)[C@H](C(C)C)N([C@@H]4O[C@H](C)[C@H](OC(N)=O)[C@H](OC(C)=O)[C@@H]4OC)C3=O)[C@@H]12` (stereo partly specified), the outcome is reported as “inactive”.
With `COc1ccc([C@@H]2CC(=O)c3c(cc(O)c(C/C=C(\C)CCC=C(C)C)c3O)O2)cc1` the caspase activation was 3.45% [at 9.19 µM] (inactive).
For `O=c1cc(-c2ccc(O)c(O)c2)oc2cc(O[C@@H]3O[C@H](CO)[C@@H](O)[C@H](O)[C@H]3O)cc(O)c12`, the outcome was “inactive”.
For `CC[C@H](C)[C@H]1NC(=O)[C@@H](NC(=O)C(C)C)[C@@H](C)OC(=O)[C@H](COC(=O)CNC(C)=O)NC(=O)[C@@H]([C@@H](C)O)NC(=O)[C@H](Cc2ccccc2)N(C)C(=O)[C@H](c2ccc(OC)cc2)NC1=O` (Isobutyryl-T[d(aIle)][Phg(4-OMe)][NMeF][d(aThr)]S([Gly-Ac]); ester 1-C), the outcome was “inactive”.
In the case of `C/C1=C/[C@@H](C)[C@H](O)[C@@H](O)/C=C/CC/C=C/C(=O)O[C@@H]1[C@H](C)C(=O)CCCC1CC(=O)NC(=O)C1`, the outcome is reported as “inactive”.
For `CC(=O)Oc1cc2c(c(OC(C)=O)c1C1CCc3cc(Cl)c(Cl)n31)C(=O)n1c-2cc(Cl)c1Cl` (stereo unspecified), the outcome was “inactive”.
In the case of `O[C@H]1c2ccccc2-c2c3c(cc4c2[C@@H]1NCC4)OCO3`, the outcome is reported as “inactive”.
In the case of `C[C@]12CC[C@]3(C1)[C@H](CC2=O)C[C@@H](OC(=O)c1ccccc1)[C@H]1[C@](C)(C(=O)O)CCC[C@@]13C`, the outcome is reported as “inactive”.
With `CC(=O)O[C@H]1c2ccccc2-c2c3c(cc4c2[C@@H]1N(C(C)=O)CC4)OCO3` the outcome was “inactive”.
With `C=C1CC[C@@H](Br)C(C)(C)[C@]12CC=C(C)C(=O)C2` the outcome was “inactive”.
In the case of `C/C(=C\[C@H](C)C(=O)/C=C/CC1CC(=O)NC(=O)C1)[C@@H]1OC(=O)/C=C/CC/C=C/C[C@@H](O)[C@@H]1C`, the outcome is reported as “inactive”.
With `CC(C)[C@]12CC[C@@]3(C)[C@H](C)CC[C@H](O)[C@@]3(CC1)c1cc3c(cc12)[nH]c1ccccc13` the outcome was “inactive”.
For `CC(C)=CCC[C@]12c3cc4c(cc3CC[C@@]1(C)[C@H](C)CC[C@@H]2O)[nH]c1ccccc14`, the outcome was “inactive”.
For `Oc1ccc(C2Oc3cc(O)c4c(c3[C@@H]2c2cc(O)cc(O)c2)[C@H]2C(c3ccc(O)cc3)c3c(O)cc5c(c3[C@H]2C4c2ccc(O)cc2)[C@H](c2cc(O)cc(O)c2)C(c2ccc(O)cc2)O5)cc1` (stereo partly specified), the outcome was “inactive”.
In the case of `C=C(C)CC[C@H](Cc1c(O)cc(O)c2c1O[C@H](c1ccc(O)cc1)CC2=O)C(=C)C`, the outcome is reported as “inactive”.
With `C[C@]12CCC[C@](C)(C(=O)O)[C@@H]1CC[C@@]1(C)c3cocc3CC[C@H]21` the outcome was “inactive”.
For `COc1c(O)cc2c(c1O)C(=O)c1c(coc1C)C2=O`, the outcome was “inactive”.
For `CC(C)C[C@@H]1c2c(O)c(C=O)c(O)c(C=O)c2O[C@]2(C)C=C[C@@H](C(C)C)C[C@H]12`, the outcome was “inactive”.
With `CO[C@H]1[C@@H](OC(=O)/C(C)=C\[C@@H]2O[C@@H]2[C@H]2O[C@H]2C)[C@H](O)[C@H](OCC23C[C@@H]4[C@H](C)CC[C@H]4C4(C=O)CC2C=C(C(C)C)C34C(=O)O)O[C@@H]1C` (stereo partly specified) the outcome was “inactive”.
With `C/C=C/C1C=CC2CC(C)CC(C)C2C1C(=O)CC(=O)NC(CO)C/C=C/CCCCC` (stereo unspecified) the outcome was “inactive”.
With `CC[C@H]1[C@H](C)[C@H](c2cc(OC)c(OC)cc2OC)[C@@H](C)[C@H](c2cc(OC)c(OC)cc2OC)[C@@]12C=C(OC)C(=O)C=C2OC` the outcome was “inactive”.

Assay: HEK293 18hr Apoptosis Induction qHTS against the NCATS CANVASS Library (AID 1347357); further: potency means the concentration at half of the fitted maximal effect
Conditions: HEK293 caspase-3/7 Caspase-Glo luminescence; series mostly up to 46.1 µM
How it was run: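 Natural products applied to HEK293 for 18 hr; Caspase-Glo 3/7 readout.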
With `Cc1occ2c1C(=O)c1c(cc(O)c(O)c1O)C2=O` the Potency was “inactive”.
For `O=C1CC2OCC=C3CN4C5CC3C2[C@@H]2N1c1ccccc1[C@]52C[C@@H]4C1=C[C@H]2C3CC4N(CC[C@@]45c4ccccc4N(C1=O)[C@@H]25)C/C3=C/CO` (stereo partly specified), the Potency was “inactive”.
In the case of `CCC(=O)CCCCC[C@@H]1NC(=O)[C@H]2CCCCN2C(=O)[C@H](C(C)C)NC(=O)[C@H](Cc2cn(OC)c3ccccc23)NC1=O`, the Potency is reported as “inactive”.
In the case of `C/C(=C\[C@H](C)C(=O)CCCC1CC(=O)NC(=O)C1)[C@@H]1OC(=O)/C=C/CC/C=C/[C@H](O)[C@@H](O)[C@@H]1C`, the Potency is reported as “inactive”.
With `C/C=C(/C)c1c(Cl)c(O)c(C)c2c1Oc1c(Cl)c(O)c(Cl)c(C)c1C(=O)O2` the Potency was “inactive”.
With `C=C[C@@]1(C)CC[C@@H]([C@H](C)C(=O)/C=C/C(C)(C)O)O1` the Potency was “inactive”.
For `C=CC(CCCCC)C1C(=O)NC(=O)C1C(=O)C1C(/C=C/C)C=CC2CC(C(=O)O)CC(C)C21` (stereo unspecified), the Potency was “inactive”.
In the case of `C=C1CC[C@@H](O[C@H]2C[C@@](O)([C@H](C)NC(=O)c3[nH]c(C)c(Cl)c3Cl)[C@H](O)[C@@H](C)O2)[C@@H]2C=C[C@H](C)C(/C(O)=C3/C(=O)[C@H](C(C)C)N([C@@H]4O[C@H](C)[C@H](OC(N)=O)[C@H](OC(C)=O)[C@@H]4OC)C3=O)[C@@H]12` (stereo partly specified), the Potency is reported as “inactive”.
In the case of `COc1ccc([C@@H]2CC(=O)c3c(cc(O)c(C/C=C(\C)CCC=C(C)C)c3O)O2)cc1`, the caspase activation is reported as 0.682% [at 9.19 µM] (inactive).
With `O=c1cc(-c2ccc(O)c(O)c2)oc2cc(O[C@@H]3O[C@H](CO)[C@@H](O)[C@H](O)[C@H]3O)cc(O)c12` the Potency was “inactive”.
With `CC[C@H](C)[C@H]1NC(=O)[C@@H](NC(=O)C(C)C)[C@@H](C)OC(=O)[C@H](COC(=O)CNC(C)=O)NC(=O)[C@@H]([C@@H](C)O)NC(=O)[C@H](Cc2ccccc2)N(C)C(=O)[C@H](c2ccc(OC)cc2)NC1=O` (Isobutyryl-T[d(aIle)][Phg(4-OMe)][NMeF][d(aThr)]S([Gly-Ac]); ester 1-C) the Potency was “inactive”.
For `C[n+]1cc2cc(C(N)=O)[nH]c3c(=N)c(Cl)c(N)c1c23`, the Potency was “inactive”.
With `C/C1=C/[C@@H](C)[C@H](O)[C@@H](O)/C=C/CC/C=C/C(=O)O[C@@H]1[C@H](C)C(=O)CCCC1CC(=O)NC(=O)C1` the Potency was “inactive”.
In the case of `CC(=O)Oc1cc2c(c(OC(C)=O)c1C1CCc3cc(Cl)c(Cl)n31)C(=O)n1c-2cc(Cl)c1Cl` (stereo unspecified), the Potency is reported as “inactive”.
With `COc1ccc2[nH]c3c(c2c1)CCN1C[C@H]2C[C@@H](OC(=O)c4cc(OC)c(OC)c(OC)c4)[C@H](OC)[C@@H](OC)[C@H]2C[C@H]31` the Potency was “inactive”.
With `O[C@H]1c2ccccc2-c2c3c(cc4c2[C@@H]1NCC4)OCO3` the Potency was “inactive”.
In the case of `CC(C)=CC[C@H]1C[C@@]2(CC=C(C)C)C(=O)[C@](CC=C(C)C)(C(=O)C(C(=O)c3ccccc3)=C2O)C1(C)C`, the Potency is reported as “inactive”.
In the case of `C[C@]12CC[C@]3(C1)[C@H](CC2=O)C[C@@H](OC(=O)c1ccccc1)[C@H]1[C@](C)(C(=O)O)CCC[C@@]13C`, the Potency is reported as “inactive”.
With `CC(=O)O[C@H]1c2ccccc2-c2c3c(cc4c2[C@@H]1N(C(C)=O)CC4)OCO3` the Potency was “inactive”.
For `C=C[C@](Cl)(CBr)CCC=C(C)C`, the Potency was “inactive”.
In the case of `C=C1CC[C@@H](Br)C(C)(C)[C@]12CC=C(C)C(=O)C2`, the Potency is reported as “inactive”.
In the case of `COc1cc2c(cc1OC)[C@@H](c1ccc3c(c1)OCO3)C(C)C(C)C2=O` (stereo partly specified), the Potency is reported as “inactive”.
For `C[C@H]1C=C[C@H]2CCCC[C@@H]2[C@H]1C(=O)[C@H]1CC2=C(C(=O)O)CCN2C1=O`, the Potency was “inactive”.
For `C/C(=C\[C@H](C)C(=O)/C=C/CC1CC(=O)NC(=O)C1)[C@@H]1OC(=O)/C=C/CC/C=C/C[C@@H](O)[C@@H]1C`, the Potency was “inactive”.
In the case of `CC(C)[C@]12CC[C@@]3(C)[C@H](C)CC[C@H](O)[C@@]3(CC1)c1cc3c(cc12)[nH]c1ccccc13`, the Potency is reported as “inactive”.
With `C/C=C1/CN2C3CC1C1C=CC(=O)N4c5ccccc5[C@@]3(C[C@@H]2C2=C[C@H]3C5CC6N(CC[C@@]67c6ccccc6N(C2=O)[C@@H]37)C/C5=C/C)[C@H]14` (stereo partly specified) the Potency was 26.4 µM (active).
With `CC(C)=CCC[C@]12c3cc4c(cc3CC[C@@]1(C)[C@H](C)CC[C@@H]2O)[nH]c1ccccc14` the Potency was “inactive”.
With `Oc1ccc(C2Oc3cc(O)c4c(c3[C@@H]2c2cc(O)cc(O)c2)[C@H]2C(c3ccc(O)cc3)c3c(O)cc5c(c3[C@H]2C4c2ccc(O)cc2)[C@H](c2cc(O)cc(O)c2)C(c2ccc(O)cc2)O5)cc1` (stereo partly specified) the Potency was “inactive”.
With `C=C(C)CC[C@H](Cc1c(O)cc(O)c2c1O[C@H](c1ccc(O)cc1)CC2=O)C(=C)C` the Potency was “inactive”.
With `C=CC(CCCCC)C1C(=O)NC(=O)C1C(=O)C1C2C(C)CC(C(=O)O)CC2CC1(O)C(=O)/C=C/C` (stereo unspecified) the Potency was “inactive”.
In the case of `C[C@]12CCC[C@](C)(C(=O)O)[C@@H]1CC[C@@]1(C)c3cocc3CC[C@H]21`, the Potency is reported as “inactive”.
In the case of `COc1c(O)cc2c(c1O)C(=O)c1c(coc1C)C2=O`, the Potency is reported as “inactive”.
For `CC(C)C[C@@H]1c2c(O)c(C=O)c(O)c(C=O)c2O[C@]2(C)C=C[C@@H](C(C)C)C[C@H]12`, the Potency was “inactive”.
With `COc1cc2c(c(O)c1O)C(=O)c1c(coc1C)C2=O` the Potency was “inactive”.
With `CO[C@H]1[C@@H](OC(=O)/C(C)=C\[C@@H]2O[C@@H]2[C@H]2O[C@H]2C)[C@H](O)[C@H](OCC23C[C@@H]4[C@H](C)CC[C@H]4C4(C=O)CC2C=C(C(C)C)C34C(=O)O)O[C@@H]1C` (stereo partly specified) the Potency was “inactive”.
For `C/C=C/C1C=CC2CC(C)CC(C)C2C1C(=O)CC(=O)NC(CO)C/C=C/CCCCC` (stereo unspecified), the Potency was “inactive”.
